From PubChem BioAssay (Tox21)
Records with an inconclusive call do not appear. Activity calls are given as the source filed them. Unless noted, calls come from the whole dose curve; as a rule, active = well fitted curve in the direction sought with a large enough effect in the repeat runs; inconclusive = weak or mixed curves; inactive = no such curve, though single readings can be large; an effect the other way counts as inactive or inconclusive.

Columns and labels:
[1] = qHTS RealTime-Glo MT Cell Viability Assay in HepG2 cells - 32 hour (AID 1224877); note: nearly all actives have a fitted effect of over 55% in size
Outline: (§1)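 HepG2 suspension premixed with RealTime-Glo reagents is plated at 600 cells per well and left 5 h at 37 C/5% CO2. Compounds in DMSO then go in, and bioluminescence reflecting viable cell number is recorded over 40 h.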

[2] = A CellTox Green Cytotoxicity Assay to monitor cytotoxicity in HepG2 cells - 24 hour (AID 1224878); note: nearly all actives have a fitted effect of over 45% in size
Outline: (§2)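 Cytotoxicity was tracked as dead-cell DNA fluorescence in HepG2 cells treated with test compounds at 37 C; each time-point value comes from one kinetic series spanning 0, 8, 16, 24, 32 and 40 h.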

[3] = A CellTox Green Cytotoxicity Assay to monitor cytotoxicity in HepG2 cells - 40 hour (AID 1224879); note: nearly all actives have a fitted effect of over 40% in size
Outline: as §2

[4] = A CellTox Green Cytotoxicity Assay to monitor cytotoxicity in HEK293 cells - 32 hour (AID 1224881); note: nearly all actives have a fitted effect of over 40% in size
Outline: (§3)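 Real-time, in one plate: 600 HEK293 cells/well with dead-cell DNA dye, pinned compound after 5 h, 37 C incubation over 40 h; viable cells give no appreciable fluorescence.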

[5] = A CellTox Green Cytotoxicity Assay to monitor cytotoxicity in HepG2 cells - 0 hour (AID 1224882); note: nearly all actives have a fitted effect of over 35% in size
Outline: as §2

[6] = A CellTox Green Cytotoxicity Assay to monitor cytotoxicity in HepG2 cells - 32 hour (AID 1224883); note: nearly all actives have a fitted effect of over 50% in size
Outline: as §2

[7] = A CellTox Green Cytotoxicity Assay to monitor cytotoxicity in HEK293 cells - 8 hour (AID 1224884); note: nearly all actives have a fitted effect of over 35% in size
Outline: as §3

[8] = qHTS RealTime-Glo MT Cell Viability Assay in HepG2 cells - 16 hour (AID 1224885); note: nearly all actives have a fitted effect of over 50% in size
Outline: as §1

[9] = qHTS RealTime-Glo MT Cell Viability Assay in HEK293 cells - 24 hour (AID 1224886); note: top concentration of the series differs between compounds; nearly all actives have a fitted effect of over 50% in size
Outline: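 Reads taken at 0, 8, 16, 24, 32 and 40 h from the same wells. HEK293 cells (600/well) carried RealTime-Glo reagents from seeding, with compound added after a 5 h settle at 37 C.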

[10] = qHTS RealTime-Glo MT Cell Viability Assay in HEK293 cells - 8 hour (AID 1224887); note: top concentration of the series differs between compounds; nearly all actives have a fitted effect of over 50% in size
Outline: (§4)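 Kinetic, non-lysing viability readout. Seed HEK293 (600/well) with reagent, incubate 5 h at 37 C/5% CO2, pin 23 nL compound in DMSO, incubate at 37 C, read luminescence at 0, 8, 16, 24, 32, 40 h.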

[11] = A CellTox Green Cytotoxicity Assay to monitor cytotoxicity in HEK293 cells - 16 hour (AID 1224888); note: nearly all actives have a fitted effect of over 35% in size
Outline: as §3

[12] = qHTS RealTime-Glo MT Cell Viability Assay in HepG2 cells - 0 hour (AID 1224889); note: nearly all actives have a fitted effect of over 50% in size
Outline: as §1

[13] = A CellTox Green Cytotoxicity Assay to monitor cytotoxicity in HepG2 cells - 8 hour (AID 1224890); note: nearly all actives have a fitted effect of over 45% in size
Outline: as §2

[14] = qHTS assay to identify small molecule antagonists of the estrogen receptor alpha (ER-alpha) signaling pathway using the BG1 cell line in the presence of 0.1 nM 17-beta-estradiol - cell viability counter screen (AID 1259241); note: nearly all actives have a fitted effect of over 40% in size
Outline: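 CellTiter-Fluor read (30 min, 37C) on ER-alpha/ERE-luc VM7Luc4E2 cells; 22 hr compound treatment; agonist 0.1 nM E2 final; same-well multiplex.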

[15] = qHTS assay to identify small molecule antagonists of the androgen receptor (AR) signaling pathway using the MDA cell line in the presence of 0.5 nM R1881 - cell viability counter screen (AID 1259242); note: nearly all actives have a fitted effect of over 45% in size
Outline: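 Cells seeded at 3,000/well and allowed 5 hr at 37C, 0% CO2 before compound transfer and R1881 (0.5 nM final) addition; 16 hr later, live-cell protease fluorescence indicated cytotoxicity.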

[16] = biological target: Estrogen receptor (Homo sapiens) (UniProt P03372); assay: qHTS assay to identify small molecule antagonists of the estrogen receptor alpha (ER-alpha) signaling pathway using the BG1 cell line in the presence of 0.1 nM 17-beta-estradiol (AID 1259244); note: nearly all actives have a fitted effect of over 50% in size
Outline: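 Luciferase signal from VM7Luc4E2 ERE-reporter cells, co-dosed with test compound and 0.1 nM final 17beta-estradiol for 22 h, read with ONE-Glo.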

[17] = qHTS assay to identify small molecule HDAC inhibitors (AID 1259364);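 note: wild-type HCT-116 cells with endogenous class I/II HDAC activity; top concentration of the series differs between compounds; nearly all actives have a fitted effect of over 45% in size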
Outline: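 HCT-116 wt cells, 1,500/well, overnight attach. Compounds (DMSO) 2 h, 37 °C. HDAC-Glo I/II, 30 min RT. Luminescence.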

[18] = qHTS assay to identify small molecule HDAC inhibitors - cell viability counter screen (AID 1259365)
Outline: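 To flag cytotoxic hits, 1,500 wild-type HCT-116 cells per well, plated the day before, receive test compounds for 2hr at 37 C before CellTiter-Glo reagent and a luminescence read.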

[19] = qHTS RealTime-Glo MT Cell Viability Assay in HEK293 cells - 0 hour (AID 1224880)
Outline: as §4

[20] = qHTS assay to identify small molecule phospholipidosis (PLD) inducers (AID 1259344; active = well fitted curve in the direction sought with a large enough effect; an effect the other way counts as inactive or inconclusive)
Outline: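 Accumulated phospholipid, stained red by LipidTOX during 24 h compound treatment of HepG2 cells at 37 C, is quantified from images as pit number and intensity, normalised per cell using Hoechst-stained nuclei.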

Measured: Potency

Chain of Estrogen receptor (Homo sapiens) (P03372 whole entry, looked up): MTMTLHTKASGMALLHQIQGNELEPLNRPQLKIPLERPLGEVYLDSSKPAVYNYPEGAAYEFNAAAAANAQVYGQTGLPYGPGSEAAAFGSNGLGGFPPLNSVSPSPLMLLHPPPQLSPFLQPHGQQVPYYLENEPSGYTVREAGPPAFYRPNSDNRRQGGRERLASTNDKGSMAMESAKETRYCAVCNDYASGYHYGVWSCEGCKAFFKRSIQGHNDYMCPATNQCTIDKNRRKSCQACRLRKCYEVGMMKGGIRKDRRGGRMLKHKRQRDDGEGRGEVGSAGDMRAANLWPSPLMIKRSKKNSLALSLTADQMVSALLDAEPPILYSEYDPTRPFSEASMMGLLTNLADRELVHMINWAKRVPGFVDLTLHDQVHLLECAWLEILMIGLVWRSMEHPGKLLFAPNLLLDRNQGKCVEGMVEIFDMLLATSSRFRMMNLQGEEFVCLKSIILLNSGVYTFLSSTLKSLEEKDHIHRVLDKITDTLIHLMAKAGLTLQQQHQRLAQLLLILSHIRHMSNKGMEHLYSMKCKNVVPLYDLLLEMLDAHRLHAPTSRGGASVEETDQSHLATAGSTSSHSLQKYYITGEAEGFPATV

O=S1(=O)CCCC1
not listed: [19] | [20]
inactive: all other assays above

N#CCCOCCOCCC#N
not listed: [19] | [20]
inactive: all other assays above

CC(CC(=O)O)CC(C)(C)C (stereo unspecified)
not listed: [4] | [5] | [9] | [20]
inactive: all other assays above

CN(C)CCOCCN(C)CCO
not listed: [4] | [6] | [7] | [12] | [17] | [20]
inactive: all other assays above

NS(=O)(=O)c1ccccc1OC(F)(F)F
not listed: [16] | [19] | [20]
inactive: all other assays above

CC(=O)OCC(=O)[C@@]1(O)[C@H](OC(C)=O)C[C@H]2[C@@H]3CCC4=CC(=O)C=C[C@]4(C)[C@@]3(F)[C@@H](O)C[C@@]21C
not listed: [7] | [12] | [19]
inactive: all other assays above

CO/N=C(/C(=O)N[C@@H]1C(=O)N2C(C(=O)O)=C(Cn3nnc(C)n3)CS[C@H]12)c1csc(N)n1
not listed: [4] | [5] | [16]
inactive: all other assays above

COc1cc2c(Nc3ccc(Br)cc3F)ncnc2cc1OCC1CCN(C)CC1
not listed: [4] | [5] | [7]
inactive: all other assays above

CN=C(NC#N)NCCSCc1csc(N=C(N)N)n1
not listed: [9] | [12] | [19]
inactive: all other assays above

O=c1cc(O)c(Cl)c[nH]1
not listed: [9] | [16] | [19]
inactive: all other assays above

Nc1cc(S(=O)(=O)O)ccc1S(=O)(=O)O
not listed: [16] | [19] | [20]
inactive: all other assays above

NCCc1ccn[nH]1
not listed: [4] | [6] | [9] | [12] | [17]
inactive: all other assays above

OC(CCN1CCCCC1)(c1ccccc1)c1ccccc1
not listed: [4] | [5] | [7]
inactive: all other assays above

FC(F)(F)/C(=N\OCC1OCCO1)c1ccc(Cl)cc1
not listed: [17] | [19] | [20]
inactive: all other assays above

Cc1nc2ccccc2c(=O)o1
not listed: [4] | [5] | [7] | [17] | [20]
inactive: all other assays above

CCOC(=O)CC(CC(=O)OCC)(OC(C)=O)C(=O)OCC
not listed: [4] | [6] | [16] | [20]
inactive: all other assays above

O=C(O)C(=O)Nc1cccc(-c2nn[nH]n2)c1
not listed: [9] | [16] | [17] | [19]
inactive: all other assays above

CCCOC(=O)CCCCC(=O)OCCC
not listed: [4] | [6] | [12] | [20]
inactive: all other assays above

Cc1ccc(C(=O)C(=O)O)cc1C
not listed: [4] | [6] | [9] | [20]
inactive: all other assays above

CCC(=O)OCCC(C)CCC=C(C)C (stereo unspecified)
not listed: [12] | [16] | [19] | [20]
inactive: all other assays above

Cc1nc(C)nc(N2C[C@@H](C)N(c3ccnc([C@@H](C)O)n3)[C@@H](C)C2)n1
not listed: [19] | [20]
inactive: all other assays above

CCOC(=O)CCCCCCCCC(=O)OCC
not listed: [4] | [5] | [7] | [20]
inactive: all other assays above

CCCCCCCCC(=O)OCC
not listed: [4] | [5] | [17] | [20]
inactive: all other assays above

CCC(C)(CCC(C)C)C(=O)[O-].CCC(C)(CCC(C)C)C(=O)[O-].[Zn+2] (stereo unspecified)
not listed: [16] | [19] | [20]
inactive: all other assays above

CCN(CCO)c1cccc(C)c1
not listed: [12] | [19] | [20]
inactive: all other assays above

SCCSCCS
not listed: [9] | [16] | [17] | [19] | [20]
inactive: all other assays above

COCC(=O)Nc1c(I)c(C(=O)NCC(O)CO)c(I)c(C(=O)N(C)CC(O)CO)c1I (stereo unspecified)
not listed: [9] | [10] | [19]
inactive: all other assays above

CC(=O)Nc1ccc(C)cc1
not listed: [19] | [20]
inactive: all other assays above

O=C1NC2NC(=O)NC2N1 (stereo unspecified)
not listed: [4] | [6] | [16] | [17] | [20]
inactive: all other assays above

CCCCCCCCCCCCCCCCCCN(C)C
not listed: [4] | [5] | [6] | [7] | [9] | [11] | [20]
inactive: all other assays above

Nc1ccc(S(=O)(=O)NC(=O)c2ccccc2)cc1
not listed: [17] | [19]
inactive: all other assays above

CC(=O)Nc1ncc([N+](=O)[O-])s1
not listed: [4] | [5] | [12]
inactive: all other assays above
